Screening data (PubChem BioAssay)
Shown are actives, neighbours in structure and some others; about 7.5% of the full set was active somewhere.
FLuc counter = inhibits or activates purified firefly luciferase, miR-21 counter-screen. P08659. Potency, µM (series often up to 57.5 µM), for inactives: at the highest dose activity change, negative = inhibition, hits mostly inhibitors. 6.9% of 360,000 active. AID 588342. purified FLuc, Km substrates, luminescence inhibition;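 further: plate controls were vehicle for no effect and reference inhibitor for full effect; nearly all actives have a fitted effect of over 55% in size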
Target sequence (P08659 whole entry, looked up): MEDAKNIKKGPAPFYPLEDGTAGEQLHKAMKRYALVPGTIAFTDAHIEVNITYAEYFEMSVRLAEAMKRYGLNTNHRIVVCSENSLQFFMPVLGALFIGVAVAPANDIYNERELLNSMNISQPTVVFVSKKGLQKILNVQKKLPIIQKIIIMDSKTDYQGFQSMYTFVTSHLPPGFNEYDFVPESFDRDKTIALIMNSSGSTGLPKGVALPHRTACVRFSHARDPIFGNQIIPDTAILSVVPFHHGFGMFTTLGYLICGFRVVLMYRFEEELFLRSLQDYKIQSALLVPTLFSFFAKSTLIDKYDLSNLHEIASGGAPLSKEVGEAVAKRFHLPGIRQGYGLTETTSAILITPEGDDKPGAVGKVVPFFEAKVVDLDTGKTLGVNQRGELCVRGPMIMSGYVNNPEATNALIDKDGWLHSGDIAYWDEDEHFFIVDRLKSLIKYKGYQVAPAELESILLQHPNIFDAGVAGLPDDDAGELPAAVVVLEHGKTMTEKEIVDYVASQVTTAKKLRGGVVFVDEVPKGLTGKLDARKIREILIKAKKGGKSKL
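Purified P. pyralis luciferase, 10 nM final, with Km-level 10 uM D-luciferin and 10 uM ATP in 50 mM Tris acetate pH 7.5, 10 mM Mg acetate, 0.01% Tween-20, 0.05% BSA; 6-point qHTS titration about 60 µM downward; luminescence read.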
Luc counter = counter-screen: inhibitors of Kinase-Glo firefly luciferase. Q27757. Kinase-Glo luciferase, ATP luminescence, 8 min. Potency, µM (series often up to 38.3 µM), for inactives: at the top dose activity change, negative = inhibition, usual class: inhibitors. 0.28% of 200,000 active. AID 1379; further: on the % scale 0 is the no-effect control and ±100 the full control effect; nearly all actives have a fitted effect of over 60% in size
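Kinase-Glo luciferase light output from ATP and luciferin was measured with 10 uM ATP, within the enzyme's linear range. Buffer: 50 mM imidazole pH 7.2, 50 mM KCl, 7 mM MgCl2, 0.01% Tween 20, 0.05% BSA; luminescence read after 8 min at ambient temperature.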
NPC1 prom act = NPC1 promoter activation; Huh7 NPC1 promoter luciferase reporter, 24 h; Potency, µM (titrated, usually from 9.22 µM), for inactives: top-dose activation, hits mostly activators; 2.4% of 320,000 active; further: % of control where 0% means no effect; nearly all actives have a fitted effect of over 60% in size
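Luminescence from an NPC1 promoter-driven luciferase reporter in stably transfected Huh7 cells was measured after 24 h compound treatment at 37 °C, followed by 10 min ambient incubation with luciferase detection reagent.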
Rab9 promoter act = Rab9 promoter activation; Huh7 Rab9 promoter-luciferase reporter, luminescence, 24 h; 2.8% of 320,000 active; Potency, µM (doses to about 9.22 µM), inactives show top-dose activation, negative = inhibition, usual class: activators; AID 485297; further: % of control where 0% means no effect; nearly all actives have a fitted effect of over 60% in size
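Quantitative HTS format; Huh7 Rab9-luciferase reporter cells (1500/well) receive compound 2 h post-plating, incubate 24 h at 37 °C, then get luciferase reagent for 10 min before luminescence reading.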
SMN2 splice enh = SMN2 splice variant enhancement. HEK293 SMN2-luciferase splicing reporter, luminescence, 30-36 h. Potency, µM (top dose mostly 46.1 µM), without a hit: top-dose activity change, positive = activation, hits mostly activators. 2.8% of 210,000 active. AID 1458; further: % of control where 0% means no effect; nearly all actives have a fitted effect of over 55% in size
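HEK293 cells carry an SMN2 […]–luciferase reporter in which exon 7 inclusion puts luciferase in frame. Cells were plated 10-12 h before compound addition, then incubated 30-36 h at 37C. ONE-Glo luminescence was read; sodium butyrate at 4.5 mM final served as control.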
ELG1 genotoxic = induces genotoxicity in HEK293T cells with luciferase-tagged ELG1 | HEK293T ELG1-luciferase reporter, luminescence, 16 h | Potency, µM (doses to about 46 µM), for the others: top-dose activity change, positive = activation, hits mostly activators | 1.3% of 330,000 active | AID 504466; further: % of control where 0% means no effect; nearly all actives have a fitted effect of over 60% in size
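Quantitative HTS format in 1536-well plates. HEK293T ELG1-luciferase reporter cells receive test compound and are incubated 16 hr at 37 °C, 5% CO2; ONE-Glo added, 30 min room temperature, then luminescence read.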
* marks the source's active call; other numbers are inactive results; ? = inconclusive; . = not tested or not shown; [ ] = dose if it differs, or a comment. The call rests on the fitted dose curve; in most records, active means well fitted curve in the direction sought with a large enough effect; inconclusive means small, poorly fitted or top-dose-only effect, or another doubt; inactive means no such curve, though single readings can be large; an effect the other way counts as inactive or inconclusive. Potency means the concentration at half of the fitted maximal effect.

SMILES | FLuc counter | Luc counter | NPC1 prom act | Rab9 promoter act | SMN2 splice enh | ELG1 genotoxic
Cc1c(CCC(=O)N2CCC[C@H]2C(=O)O)c(=O)oc2cc3oc4c(c3cc12)CCCC4 | 12µM* | . | 18.5% | -4.4% | . | ?
O=C(N/C(=C\c1ccccc1)C(=O)N1CCOCC1)c1cccc(Br)c1 | -2.5% | . | -3.1% | -1.1% | . | -4.9%
C/C(=N/NC(=O)C(=O)N/N=C(/C)c1ccccc1)c1ccccc1 | ? | 3.9% | 1.5% | 0.3% | 17.3% | 8.2%
CC(=O)N1CCCc2cc(S(=O)(=O)N(C)CC(=O)Nc3cccc(Cl)c3C)ccc21 | -8.2% | . | . | . | . | .
CSc1ccccc1OCc1cc(C(=O)N(C)Cc2ccc(C)o2)no1 | 16.9µM* | . | ? | 3.98µM* | . | ?
CCCCNc1c(-c2cccc(SC(C)CC)c2)nc2ccc(Cl)cn12 (stereo not given) | . | . | . | . | . | -1.9%
COC(=O)c1sc(NC(=O)COc2ccccc2)nc1C | 16.9µM* | 0.6% | ? | ? | 8.4% | 18.4µM*
CCOc1ccc(NC(=S)N=Nc2c(O)[nH]c3ccccc23)cc1 | -16.4% | -3.5% | -8.2% | -4.0% | -40.8% | -9.9%
O=C(NCCO)c1ccc(CSc2nc3ccccc3[nH]2)cc1 | ? | 1.5% | -0.7% | 21.4% | -4.8% | 8.1%
COc1cccc(C(=O)N(C)CC2CCN(CCc3cccc(C(F)(F)F)c3)CC2)c1 | -1.8% | . | -0.8% | -0.1% | . | -4.8%
COc1ccc(C(=O)Nc2ccccc2C(=O)NC(Cc2ccc(O)cc2)C(=O)NNC(=O)c2ccncc2)cc1 (stereo not given) | 12µM* | -0.5% | -1.3% | 12.8% | 29.3% | 2.0%
O=C1C2C3C=CC(C4CC34)C2C(=O)N1/N=C/c1cccs1 (stereo not given) | 16.9µM* | -0.9% | 11.5% | 19.8% | -7.2% | 7.2%
CCN(Cc1ccccc1)C(=O)COc1ccccc1 | 1.1% | . | -2.5% | -1.7% | . | 1.0%
Cc1cc2sc3ccccc3c(=O)c2c(C)c1O | 8.49µM* | 1.6% | 15.7% | 21.1% | . | 15.5%
O=c1[nH]c(S)nc2sc3c(c12)CCCC3 | ? | 1.5% | 0.2% | -2.8% | 5.3% | 1.2%
Cc1ccccc1Cn1c(=N)n(CC(=O)c2ccco2)c2ccccc21 | 0.7% | -0.4% | -1.2% | -4.2% | -11.2% | -12.1%
COCCCN(Cc1cccs1)S(=O)(=O)c1csc(C(N)=O)c1 | 4.4% | . | -2.4% | -3.2% | . | 1.4%
Cc1ccc(/C=N/NC(=O)Cc2cccs2)o1 | -9.4% | 0.2% | 9.6% | 10.9% | 2.0% | -3.1%
CC(C)COc1ccc(C(=O)Nc2ccc(NC(=O)c3ccco3)c(Cl)c2)cc1 | -20.0% | -1.1% | -1.3% | 2.5% | -26.5% | ?
CCOC(=O)N1CCN(C(=O)CCCOc2ccccc2)CC1 | -11.4%[2.3 µM] | 2.5% | 2.82µM* | 1.78µM* | 12.6µM* | ?
Cn1c(=O)n(CCOc2ccc([N+](=O)[O-])cc2)c2ccccc21 | ? | . | 15.4% | 11.1% | . | 8.1%
COC(=O)c1ccc(C#CC(NP(=O)(c2ccccc2)c2ccccc2)c2ccccc2)cc1 (stereo not given) | . | -8.7% | . | . | -20.1% | .
CCCCC/C=C\C/C=C\C/C=C\C/C=C\CCCC(=O)O[C@@H](CO)COC(=O)CCCCCCCCCCCCCCCCC | . | -1.2% | . | . | -10.5% | .
CC(=O)Nc1ccc(S(=O)(=O)N2CCN=C2SCc2ccccc2C)cc1 | -2.0% | . | -0.8% | -0.5% | . | -2.6%
COc1ccc(C(=O)N[C@H](C(=O)Nc2nc3c(s2)CCCC3)C(C)C)cc1 | 15.1µM* | -1.4% | -1.6% | 23.2% | ? | 14.7%
SMILES | FLuc counter | Luc counter | NPC1 prom act | Rab9 promoter act | SMN2 splice enh | ELG1 genotoxic
CC(=O)c1sc(NC(=O)c2ccc(Br)o2)nc1C | 19µM* | . | ? | 26.5%[1.84 µM] | . | 16.4µM*
COc1c(O)cc2oc(-c3ccc(O)cc3)cc(=O)c2c1O | 0.849µM* | . | ? | ? | . | 9.2µM*
C/C(=N\Nc1nc(C(C)(C)C)cs1)c1ccccc1 | 2.13µM* | . | 1.41µM* | 1.12µM* | . | 3.66µM*
Cc1ccc2nc(NC(=O)c3ccc(Cl)s3)sc2c1 | 1.69µM* | 0.6% | 1µM* | 0.562µM* | 12.6µM* | 4.61µM*
CN(CCC#N)C(=O)COC(=O)c1ccc2c(c1)C(=O)N(C1CCCCC1)C2=O | -1.0% | . | -0.5% | -6.3% | . | -2.7%
Oc1oc(-c2ccc(Br)cc2)nc1C=Nc1ccc(Br)cn1 | 7.7% | 1.6% | 1.0% | 1.7% | 0.0% | 0.2%
O=C(Nc1ccccc1)OCCCc1ccccc1 | 19µM* | -0.7% | ? | ? | ? | -26.9%
CCNC(=S)N/N=C/c1cc(C)n(-c2ccc(Cl)cc2)c1C | 16.9µM* | 4.4% | ? | ? | 17.8µM* | ?
CSc1ccccc1OCc1cc(C(=O)N(C)C(C)c2nc(C)cs2)no1 (stereo not given) | -8.4% | . | 3.9% | 2.5% | . | -8.1%
Cc1cc(C(=O)COC(=O)c2ccc3c(c2)OCO3)c(C)n1Cc1cccs1 | 2.69µM* | 1.5% | 3.55µM* | 3.98µM* | 18.8% | 23.1µM*
CCn1nc(NS(=O)(=O)c2ccc(NC(C)=O)cc2)c2cc3ccc(C)cc3nc21 | 26.9µM* | . | 1.0% | 0.7% | . | 2.0%
COc1cccc(-c2nn(-c3ccccc3)cc2/C=C\C(=O)c2cccs2)c1 | 7.57µM* | -4.6% | -1.7% | -47.6% | -74.3% | -5.1%
O=C(Nc1ccc2cn[nH]c2c1)c1ccccc1F | 9.53µM* | -1.0% | 2.24µM* | 2µM* | 11.2µM* | ?
C=CCn1c(SCC(=O)N(C)c2c(N)n(Cc3ccccc3)c(=O)[nH]c2=O)nnc1-c1ccccc1OC | 2.2% | . | -1.5% | 5.6% | . | 4.7%
COc1ccccc1OCC(=O)Nc1cccc(-c2nnc(-c3ccco3)o2)c1 | 12µM* | -2.7% | 28.7% | 15.2% | 17.8µM* | -7.1%
